target: PEG-3 (UniProt Q6IN02); assay: Peg3 promoter luciferase inhibitors, potency, dose response, cell-based, HeLa, CREF/GAPDH counter-screen panel (AID 624167); settings: CREF/GAPDH counter-screens; HeLa PEG-Prom luciferase reporter, overnight, run 1, dose range 1, at 100 µM (top of the series) unless noted
Sequence (Q6IN02 whole entry, looked up): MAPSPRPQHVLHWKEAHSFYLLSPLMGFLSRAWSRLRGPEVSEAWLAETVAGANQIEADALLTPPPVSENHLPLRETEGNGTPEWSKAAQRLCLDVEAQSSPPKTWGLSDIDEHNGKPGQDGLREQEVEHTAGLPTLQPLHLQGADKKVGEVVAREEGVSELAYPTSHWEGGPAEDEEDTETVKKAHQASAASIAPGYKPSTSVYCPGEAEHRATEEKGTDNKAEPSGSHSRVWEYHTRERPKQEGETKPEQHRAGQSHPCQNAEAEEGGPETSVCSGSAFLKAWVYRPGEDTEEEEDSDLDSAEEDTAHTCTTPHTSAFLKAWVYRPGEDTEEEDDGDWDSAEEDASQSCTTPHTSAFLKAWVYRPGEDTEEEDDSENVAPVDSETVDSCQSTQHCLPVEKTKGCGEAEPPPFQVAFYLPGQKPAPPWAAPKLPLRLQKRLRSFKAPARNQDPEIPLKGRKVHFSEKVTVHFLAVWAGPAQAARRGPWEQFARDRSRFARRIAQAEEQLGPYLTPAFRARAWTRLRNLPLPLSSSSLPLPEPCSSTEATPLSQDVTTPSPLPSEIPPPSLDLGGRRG

Point of comparison: `Cc1cc(NC(c2cccnc2)c2ccc3cccnc3c2O)no1` (configuration not stated), inhibition 63.9%. Against it:
- COc1cc(CNCCCN2CCOCC2)cc(Br)c1OCc1ccc(Cl)cc1 — higher, 99.2%
- CCCC(=O)NC(c1ccc(C)cc1)c1ccc2cccnc2c1O (configuration not stated) — higher, 96.2%
- CC(=O)c1ccc(-c2cnc3c(NC=O)cc(-c4ccccc4Oc4ccccc4)cn23)cc1 — lower, 38.3%
- CC(=O)N1CCCC(c2cc(C(=O)Nc3ccccc3)no2)C1 (configuration not stated) — higher, 100%
- Oc1c(I)cc(Cl)c2cccnc12 — higher, 71.1%
- O=C(Nc1nc2cc3c(cc2s1)OCCO3)C1=COCCO1 — higher, 99.1%
- CCCC(=O)NC(c1ccc(Cl)cc1)c1ccc2cccnc2c1O (configuration not stated) — higher, 99.9%
- Cc1c(C)c2ccc(OCC(=O)Nc3ccccn3)c(C)c2oc1=O — higher, 99.2%
- O=C(CNC(=O)C(c1ccccc1)c1ccccc1)N/N=C/c1ccc(O)cc1O — lower, 53.4%
- CN(C)c1ccc(/C=C/c2ccc3c4ccccc4ccc3[n+]2-c2ccccc2)cc1 — higher, 99.3%
- O=C(Nc1ncc([N+](=O)[O-])s1)c1ccc2c(c1)OCO2 — higher, 96.1%
- COC1CC(C)C(OC)c2cc(O)cc(c2O)NC(=O)C(C)=CC=CC(C)C(OC(N)=O)C(C)=CC(C)C1OC (configuration not stated) — higher, 94%
- Cc1ccc(-c2nc(-c3ccccn3)no2)cc1Cl — higher, 102%
- c1ccc(-c2nc(-c3ccccn3)no2)cc1 — higher, 89.5%
- O=C(COc1ccc2c(c1)CCC2)Nc1ccccn1 — higher, 98.8%
- Cc1cc(C2=NNC(=NC3CC3)SC2)c(C)n1-c1ccccc1F — higher, 98%
- Brc1ccc(N/N=C(/N=Nc2nn[nH]n2)c2ccccc2)cc1 — higher, 100%
- CCOc1ccc2nc(NC(=O)c3ccccn3)sc2c1 — higher, 88%
- COc1cccc2nc3c(C(=O)NCCN(C)C)cccc3cc12 — higher, 98.9%
- CN(C)c1ccc(/C=C(\C#N)c2ccccn2)cc1 — higher, 81.8%
- CCCOc1ccc2cc(-c3ccccn3)c(=O)oc2c1 — higher, 93.5%

target: PEG-3 (UniProt Q6IN02); assay: as above; settings: CREF/GAPDH counter-screens; HeLa PEG-Prom luciferase reporter, overnight, run 2, dose range 1, at 100 µM (top of the series) unless noted

Point of comparison: `O=C(Nc1nc2cc3c(cc2s1)OCCO3)C1=COCCO1`, inhibition 98%. Against it:
- CC(C)Cc1ccc(C(C)C(N)=NCCc2ccccc2)cc1 (configuration not stated) — higher, 102%
- CCCCCCN1C=C/C(=C\C=C(C#N)C#N)c2ccccc21 — lower, 78.7%
- Cc1ccc(-n2c(N)c(C(=O)Nc3c(C)n(C)n(-c4ccccc4)c3=O)c3nc4ccccc4nc32)cc1 — lower, 62.7%
- S=C(NN=C(c1ccccc1)c1ccccn1)N(Cc1ccccn1)Cc1ccccn1 — higher, 102%
- CCCn1nc(C(=O)Nc2nc(-c3ccccn3)cs2)c2ccccc2c1=O — lower, 80.4%
- Cc1cc(C)c(C)c(S(=O)(=O)N2CCN(C(=O)c3cc(=O)[nH]c4ccccc34)CC2)c1C — lower, 83.8%
- Oc1[nH]c2ccc(Br)cc2c1N=NC(=S)N1CCOCC1 — higher, 99%
- COc1cc(Nc2c3ccccc3nc3ccccc23)cc(OC)c1OC — higher, 102%
- Cc1cc(/C=N/Nc2ncnc(N)c2[N+](=O)[O-])c(C)n1-c1ccccc1 — lower, 87%
- COc1cccc(/C=N/NC(=O)c2ccc(-c3ccccc3)cc2)c1O — lower, 79.7%
- O=C(NNC(=O)c1cccnc1SCc1cccc([N+](=O)[O-])c1)c1ccccn1 — lower, 56.6%
- CN(C)c1ccc(/C=C/c2ccc3ccccc3n2)cc1 — lower, 96%
- CCCS(=O)(=O)c1cnc(C2COc3ccccc3O2)nc1N (configuration not stated) — lower, 94.6%
- O=C(CN1C(=O)c2ccccc2S1(=O)=O)c1ccc2c(c1)OCCO2 — higher, 101%
- CCn1nc(C)cc1-c1nnc(Sc2ncc([N+](=O)[O-])s2)n1C — higher, 101%
- O=C(Nc1ccc(Cc2ccncc2)cc1)c1ccc([N+](=O)[O-])o1 — higher, 101%
- Cc1oc(-c2ccc3c(c2)OCCO3)cc1C(=O)O — higher, 99.2%
- CC(=O)c1sc2c(c1OC(=O)c1ccc(Cl)cc1Cl)c(=O)n(-c1ccccc1)c(=S)n2-c1ccccc1 — lower, 96.3%
- COc1cc(CNCCCN2CCOCC2)cc(Br)c1OCc1ccc(Cl)cc1 — higher, 101%
- CCCC(=O)NC(c1ccc(C)cc1)c1ccc2cccnc2c1O (configuration not stated) — lower, 83.5%
- CC(=O)c1ccc(-c2cnc3c(NC=O)cc(-c4ccccc4Oc4ccccc4)cn23)cc1 — lower, 56.6%
- CC(=O)N1CCCC(c2cc(C(=O)Nc3ccccc3)no2)C1 (configuration not stated) — lower, 90.2%
- Oc1c(I)cc(Cl)c2cccnc12 — lower, 41.4%
- CCCC(=O)NC(c1ccc(Cl)cc1)c1ccc2cccnc2c1O (configuration not stated) — higher, 98.7%
- Cc1c(C)c2ccc(OCC(=O)Nc3ccccn3)c(C)c2oc1=O — lower, 93.2%
- O=C(CNC(=O)C(c1ccccc1)c1ccccc1)N/N=C/c1ccc(O)cc1O — lower, 52.3%
- CN(C)c1ccc(/C=C/c2ccc3c4ccccc4ccc3[n+]2-c2ccccc2)cc1 — higher, 98.8%
- O=C(Nc1ncc([N+](=O)[O-])s1)c1ccc2c(c1)OCO2 — lower, 89.6%
- COC1CC(C)C(OC)c2cc(O)cc(c2O)NC(=O)C(C)=CC=CC(C)C(OC(N)=O)C(C)=CC(C)C1OC (configuration not stated) — higher, 100%
- Cc1cc(NC(c2cccnc2)c2ccc3cccnc3c2O)no1 (configuration not stated) — lower, 74%
- Cc1ccc(-c2nc(-c3ccccn3)no2)cc1Cl — lower, 95.2%
- c1ccc(-c2nc(-c3ccccn3)no2)cc1 — lower, 91.1%
- O=C(COc1ccc2c(c1)CCC2)Nc1ccccn1 — lower, 94.2%
- Cc1cc(C2=NNC(=NC3CC3)SC2)c(C)n1-c1ccccc1F — higher, 102%
- Brc1ccc(N/N=C(/N=Nc2nn[nH]n2)c2ccccc2)cc1 — higher, 99.8%
- CCOc1ccc2nc(NC(=O)c3ccccn3)sc2c1 — lower, 83.6%
- COc1cccc2nc3c(C(=O)NCCN(C)C)cccc3cc12 — higher, 101%
- CN(C)c1ccc(/C=C(\C#N)c2ccccn2)cc1 — lower, 84.6%
- CCCOc1ccc2cc(-c3ccccn3)c(=O)oc2c1 — lower, 94.5%

From PubChem BioAssay
